Experimental data published in PubChem BioAssay (NCATS).
Where “and” joins values, the source holds several entries; their conditions need not be identical. Equal entries are not always repeated. Records with an inconclusive call do not appear. Calls of active or inactive are those of the source. Unless noted, calls follow the shape of the dose curve; as a rule, active = well fitted curve in the direction sought with a large enough effect; inconclusive = small, poorly fitted or top-dose-only effect, or another doubt; inactive = no such curve, though single readings can be large; an effect the other way counts as inactive or inconclusive.

What was measured:
[1] = qHTS for differential inhibitors of proliferation of Plasmodium falciparum line 3D7 (AID 1876); also: potency is read from the fitted curve at half-maximal effect
[2] = qHTS for differential inhibitors of proliferation of Plasmodium falciparum line D10 (AID 1877);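 also: potency is read from the fitted curve at half-maximal effect; parasites grown with compound for 72 h before DNA staining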
[3] = qHTS for differential inhibitors of proliferation of Plasmodium falciparum line W2 (AID 1883); conditions: Potency: Plasmodium falciparum W2 proliferation inhibition;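 also: potency is read from the fitted curve at half-maximal effect; parasites grown with compound for 72 h before lysis and staining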
[4] = qHTS for differential inhibitors of proliferation of Plasmodium falciparum line HB3 (AID 1886); conditions: Potency: Plasmodium falciparum HB3 proliferation inhibition;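 also: potency is read from the fitted curve at half-maximal effect; parasites grown with compound for 72 h before SYBR Green readout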
[5] = target: ATP-dependent DNA helicase Q1 (Homo sapiens) (UniProt P46063); test: qHTS Validation Assay for Inhibitors of RecQ-Like Dna Helicase 1 (RECQ1) (AID 2353)
Sequence of ATP-dependent DNA helicase Q1 (Homo sapiens) (P46063 whole entry, looked up): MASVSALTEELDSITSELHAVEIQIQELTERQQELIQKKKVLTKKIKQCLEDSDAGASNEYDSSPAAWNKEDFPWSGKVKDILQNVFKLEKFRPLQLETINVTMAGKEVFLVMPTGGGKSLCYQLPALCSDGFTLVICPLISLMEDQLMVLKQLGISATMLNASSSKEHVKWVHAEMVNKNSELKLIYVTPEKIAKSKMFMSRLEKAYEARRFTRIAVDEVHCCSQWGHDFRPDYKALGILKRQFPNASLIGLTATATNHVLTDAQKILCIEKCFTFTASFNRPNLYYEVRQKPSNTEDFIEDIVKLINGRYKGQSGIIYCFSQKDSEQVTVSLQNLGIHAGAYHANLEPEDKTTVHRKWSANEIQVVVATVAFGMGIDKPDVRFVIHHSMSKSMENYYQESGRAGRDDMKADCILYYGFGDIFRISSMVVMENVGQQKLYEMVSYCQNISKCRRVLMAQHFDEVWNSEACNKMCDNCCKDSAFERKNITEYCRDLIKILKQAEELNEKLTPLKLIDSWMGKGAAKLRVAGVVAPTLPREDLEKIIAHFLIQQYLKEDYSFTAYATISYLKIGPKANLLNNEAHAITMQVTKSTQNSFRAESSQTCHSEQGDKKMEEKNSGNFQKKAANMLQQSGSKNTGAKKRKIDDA
How it was run: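 50 nM RECQ1T1 preincubated 15 min with compound in Tris pH 8.0 buffer with MgCl2, DTT, Tween-20 and 2.5 ug/ml poly(dI-dC); started with 200 nM TAMRA/BHQ-2 forked duplex and 2 mM ATP. Unwinding read as fluorescence (525/598 nm), two reads 2 h apart.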

[6] = Cytometric Cell-Based qHTS for Inhibitors of the mTORC1 Signaling Pathway in MEF (Tsc2-/-, p53-/-) Cells (AID 2660);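 also: percent of cells above a phospho-rpS6 to PI ratio cutoff in each well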
How it was run: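 Cells are plated, treated with compound for 24 hrs at 37 degree Celsius, then fixed, blocked and immunostained for phospho-rpS6 Ser235/236. Propidium iodide counterstain follows. Per-well % positive cells is derived from the PI-normalized phospho-S6 signal.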

[7] = High Content Imaging Cell-Based qHTS for Inhibitors of the mTORC1 Signaling Pathway in MEF (Tsc2-/-, p53-/-) Cells (AID 2666); conditions: at 38.3 µM (top of the series);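 also: percent of cells scored positive for phospho-rpS6 Ser235/236 immunostaining by imaging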
How it was run: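 Read-out: % positive cells per well, with thresholds from highest- and lowest-signal wells, based on phospho-rpS6 (Ser235/236) intensity normalized to Hoechst nuclear stain. Cells: Tsc2-/-, p53-/- MEFs carrying empty vector; compound 24 hrs, 37 degree Celsius.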

[8] = High Content Imaging Cell-Based qHTS for Inhibitors of the mTORC1 Signaling Pathway in MEF Cells (AID 2667);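 also: Tsc2-/- p53-/- MEFs stably re-expressing wild-type Tsc2 exposed 24 h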
How it was run: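 MEF (Tsc2-/-, p53-/-, WT Tsc2 re-expressed); cpd 24 h, 37 °C; PFA fix; Alexa-488 anti-p-rpS6 Ser235/236, PI, Hoechst; IN Cell imaging; Hoechst/Alexa-488 intensity ratio; % active cells, thresholds set from rapamycin and DMSO wells.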

[9] = target: DNA polymerase III PolC-type (Bacillus subtilis (strain 168)) (UniProt P13267); test: qHTS Validation Assay for the Inhibitors of DNA Replication in Gram-Positive Bacteria (AID 485295);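 also: reconstituted holoenzyme with PolC plus beta clamp SSB and primase; PicoGreen fluorescence of double-stranded DNA made on primed circular M13 template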
Sequence of DNA polymerase III PolC-type (Bacillus subtilis (strain 168)) (P13267 whole entry, looked up): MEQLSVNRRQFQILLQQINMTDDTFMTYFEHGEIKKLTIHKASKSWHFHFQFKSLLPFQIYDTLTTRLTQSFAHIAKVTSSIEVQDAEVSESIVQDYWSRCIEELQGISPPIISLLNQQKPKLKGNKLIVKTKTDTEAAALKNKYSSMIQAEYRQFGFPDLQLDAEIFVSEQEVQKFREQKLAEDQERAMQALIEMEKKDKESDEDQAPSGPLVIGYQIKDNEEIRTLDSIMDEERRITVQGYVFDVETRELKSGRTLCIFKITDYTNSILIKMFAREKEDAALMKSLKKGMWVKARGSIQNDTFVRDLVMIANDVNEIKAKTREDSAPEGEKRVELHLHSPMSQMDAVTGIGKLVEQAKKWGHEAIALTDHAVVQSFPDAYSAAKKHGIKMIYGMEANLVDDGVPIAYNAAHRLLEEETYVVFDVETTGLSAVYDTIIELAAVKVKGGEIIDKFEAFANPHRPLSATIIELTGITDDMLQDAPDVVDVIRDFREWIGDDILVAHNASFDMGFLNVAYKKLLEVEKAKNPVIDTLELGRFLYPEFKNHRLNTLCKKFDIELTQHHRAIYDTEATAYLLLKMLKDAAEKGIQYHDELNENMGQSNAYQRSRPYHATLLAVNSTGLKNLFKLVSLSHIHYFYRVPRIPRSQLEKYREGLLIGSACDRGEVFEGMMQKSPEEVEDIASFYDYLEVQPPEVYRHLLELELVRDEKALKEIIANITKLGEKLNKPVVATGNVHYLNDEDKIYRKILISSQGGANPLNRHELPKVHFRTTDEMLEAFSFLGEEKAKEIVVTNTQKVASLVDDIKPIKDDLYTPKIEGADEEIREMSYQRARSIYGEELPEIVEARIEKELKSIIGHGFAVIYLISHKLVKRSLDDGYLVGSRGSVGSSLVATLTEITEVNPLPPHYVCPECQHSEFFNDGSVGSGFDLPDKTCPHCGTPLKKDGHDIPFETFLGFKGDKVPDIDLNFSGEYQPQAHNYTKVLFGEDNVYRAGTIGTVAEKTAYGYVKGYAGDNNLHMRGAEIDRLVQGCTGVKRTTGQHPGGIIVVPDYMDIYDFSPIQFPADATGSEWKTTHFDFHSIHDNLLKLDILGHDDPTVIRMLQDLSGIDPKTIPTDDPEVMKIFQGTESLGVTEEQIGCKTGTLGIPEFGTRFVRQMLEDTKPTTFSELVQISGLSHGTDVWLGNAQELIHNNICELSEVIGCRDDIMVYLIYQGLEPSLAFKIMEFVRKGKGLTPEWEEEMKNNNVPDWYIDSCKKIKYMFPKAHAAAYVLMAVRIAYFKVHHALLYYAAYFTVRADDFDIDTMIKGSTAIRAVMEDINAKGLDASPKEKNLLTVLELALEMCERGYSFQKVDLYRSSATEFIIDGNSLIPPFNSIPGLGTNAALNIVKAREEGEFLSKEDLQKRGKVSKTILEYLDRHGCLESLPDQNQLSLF
How it was run: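 Inhibition of DNA synthesis by the reconstituted PolC holoenzyme, monitored through PicoGreen staining of dsDNA formed from ssM13Gori, dNTPs and NTPs, with compound preincubation and room-temperature reaction.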

[10] = target: Tumor susceptibility gene 101 protein (Homo sapiens) (UniProt Q99816); test: qHTS Validation Assay for Iinhibitors of HIV-1 Budding by Blocking the Interaction of PTAP/TSG101 (AID 485342; calls by dose curve)
Sequence of Tumor susceptibility gene 101 protein (Homo sapiens) (Q99816 whole entry, looked up, the tested form may be a part): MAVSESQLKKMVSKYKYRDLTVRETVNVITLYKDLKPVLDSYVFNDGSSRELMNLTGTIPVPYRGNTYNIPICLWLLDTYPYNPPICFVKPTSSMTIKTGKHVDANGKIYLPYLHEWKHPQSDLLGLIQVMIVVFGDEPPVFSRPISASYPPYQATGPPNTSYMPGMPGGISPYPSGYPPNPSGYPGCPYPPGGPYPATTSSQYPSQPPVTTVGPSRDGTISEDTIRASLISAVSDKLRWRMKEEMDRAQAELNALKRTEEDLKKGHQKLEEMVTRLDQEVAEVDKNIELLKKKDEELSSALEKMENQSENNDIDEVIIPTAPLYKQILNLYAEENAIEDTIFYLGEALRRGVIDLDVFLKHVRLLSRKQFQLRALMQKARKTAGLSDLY
How it was run: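 Compound wells held the Tsg101 binding domain (10 uM) and a FITC-conjugated PTAP peptide (50 nM) in buffer at pH 7.5 containing 0.15 M NaCl and 0.01% Tween 20; polarization was recorded after 20 min, r.t.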

[11] = target: ATP-dependent 6-phosphofructokinase (Trypanosoma brucei brucei) (UniProt O15648); test: qHTS Validation Assay to Find Inhibitors of T. brucei phosphofructokinase (AID 485368)
Sequence of ATP-dependent 6-phosphofructokinase (Trypanosoma brucei brucei) (O15648 whole entry, looked up): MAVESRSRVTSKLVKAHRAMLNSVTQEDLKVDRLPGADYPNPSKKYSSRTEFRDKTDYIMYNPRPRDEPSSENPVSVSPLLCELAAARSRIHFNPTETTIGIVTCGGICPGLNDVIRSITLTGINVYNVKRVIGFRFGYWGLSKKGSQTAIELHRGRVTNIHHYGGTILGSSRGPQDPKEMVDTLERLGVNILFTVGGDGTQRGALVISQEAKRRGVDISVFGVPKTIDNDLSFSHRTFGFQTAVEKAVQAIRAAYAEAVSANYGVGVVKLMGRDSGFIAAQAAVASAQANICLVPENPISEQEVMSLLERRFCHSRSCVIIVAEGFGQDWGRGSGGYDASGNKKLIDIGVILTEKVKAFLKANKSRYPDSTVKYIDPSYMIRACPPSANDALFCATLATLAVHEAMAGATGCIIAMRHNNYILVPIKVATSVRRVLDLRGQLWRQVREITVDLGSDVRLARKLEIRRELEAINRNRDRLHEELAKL
How it was run: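 Enzyme reaction in triethanolamine buffer pH 8.0 with 5 mM MgCl2, 0.01% Tween20 and 0.1% BSA; PFK 1.25 nM, F6P 0.5 mM, ATP 0.1 mM, 45 min RT. ADP quantified by ADP-Glo.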

[12] = Quantitative high throughput screen for delayed death inhibitors of the malarial parasite plastid, 96 hour incubation (AID 488745); also: potency is read from the fitted curve at half-maximal effect; nearly all actives have a fitted effect of over 70% in size
How it was run: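 P. falciparum carrying an integrated firefly luciferase reporter, grown in erythrocytes (2% hematocrit, 0.1% parasitemia final) in RPMI 1640/0.5% Albumax, was exposed to compound for 96 h (two generations) at 37 C, 5% CO2. Luminescence decrease indicated growth inhibition.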

[13] = target: Thioredoxin reductase 1, cytoplasmic (Rattus norvegicus) (UniProt O89049); test: qHTS Assay for Substrates of Mammalian Selenoprotein Thioredoxin Reductase 1 (TrxR1) (AID 488772);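 also: NADPH fluorescence in the first read after selenite addition and not the 8 min delta; a drop in NADPH fluorescence below the no-compound background marks a TrxR1 substrate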
Sequence of Thioredoxin reductase 1, cytoplasmic (Rattus norvegicus) (O89049 whole entry, looked up): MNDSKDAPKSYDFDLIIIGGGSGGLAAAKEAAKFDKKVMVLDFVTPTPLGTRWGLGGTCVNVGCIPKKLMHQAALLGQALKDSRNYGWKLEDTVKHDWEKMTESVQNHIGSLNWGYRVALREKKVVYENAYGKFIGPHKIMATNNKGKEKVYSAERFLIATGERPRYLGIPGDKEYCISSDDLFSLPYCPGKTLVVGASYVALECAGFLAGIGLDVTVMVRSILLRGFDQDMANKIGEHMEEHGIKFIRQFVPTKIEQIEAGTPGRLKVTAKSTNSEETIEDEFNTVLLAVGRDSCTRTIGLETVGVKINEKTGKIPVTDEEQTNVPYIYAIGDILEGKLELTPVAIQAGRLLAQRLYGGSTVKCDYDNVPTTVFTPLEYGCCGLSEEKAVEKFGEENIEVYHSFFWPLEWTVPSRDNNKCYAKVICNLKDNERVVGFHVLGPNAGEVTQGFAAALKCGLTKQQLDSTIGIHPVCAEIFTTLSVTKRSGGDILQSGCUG
How it was run: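 Quantitative HTS in Tris-HCl buffer at pH 7.5 with EDTA and Tween-20, using rat TrxR1, 400 uM NADPH and 400 uM selenite (final). A fall in initial NADPH fluorescence relative to background marked substrate behaviour.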

[14] = target: Thioredoxin reductase 1, cytoplasmic (Rattus norvegicus) (UniProt O89049); test: qHTS Assay for Inhibitors of Mammalian Selenoprotein Thioredoxin Reductase 1 (TrxR1) (AID 488773); conditions: Potency: inhibition;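 also: drop in NADPH fluorescence over an 8 min run after selenite addition; nearly all actives have a fitted effect of over 40% in size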
How it was run: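 Steps: enzyme (90 nM) plus NADPH (400 uM final), 5 min at ~22 deg C; compound added, 15 min; selenite (400 uM final) added; fluorescence followed for 8 min. Concentration-response curves derived from the normalized delta values.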

[15] = target: Flap endonuclease 1 (Homo sapiens) (UniProt P39748); test: qHTS Validation Assay for the Inhibitors of Human Flap endonuclease 1 (FEN1) (AID 488816)
How it was run: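 FEN1, dispensed as a 10 nM reagent, was preincubated with pin-transferred compounds for 15 min at room temperature before substrate was added (50 nM final). Plates were read at 0 and 15 min, and a four-parameter Hill equation was fitted to the concentration-response data.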

[16] = target: M-phase phosphoprotein 8 (Homo sapiens) (UniProt Q99549); test: qHTS Validation Assay for Inhibitors for MPP8 Chromodomain Interactions with Methylated Histone Tails (AID 488949); also: potency is read from the fitted curve at half-maximal effect; nearly all actives have a fitted effect of over 55% in size
Sequence of M-phase phosphoprotein 8 (Homo sapiens) (Q99549 whole entry, looked up): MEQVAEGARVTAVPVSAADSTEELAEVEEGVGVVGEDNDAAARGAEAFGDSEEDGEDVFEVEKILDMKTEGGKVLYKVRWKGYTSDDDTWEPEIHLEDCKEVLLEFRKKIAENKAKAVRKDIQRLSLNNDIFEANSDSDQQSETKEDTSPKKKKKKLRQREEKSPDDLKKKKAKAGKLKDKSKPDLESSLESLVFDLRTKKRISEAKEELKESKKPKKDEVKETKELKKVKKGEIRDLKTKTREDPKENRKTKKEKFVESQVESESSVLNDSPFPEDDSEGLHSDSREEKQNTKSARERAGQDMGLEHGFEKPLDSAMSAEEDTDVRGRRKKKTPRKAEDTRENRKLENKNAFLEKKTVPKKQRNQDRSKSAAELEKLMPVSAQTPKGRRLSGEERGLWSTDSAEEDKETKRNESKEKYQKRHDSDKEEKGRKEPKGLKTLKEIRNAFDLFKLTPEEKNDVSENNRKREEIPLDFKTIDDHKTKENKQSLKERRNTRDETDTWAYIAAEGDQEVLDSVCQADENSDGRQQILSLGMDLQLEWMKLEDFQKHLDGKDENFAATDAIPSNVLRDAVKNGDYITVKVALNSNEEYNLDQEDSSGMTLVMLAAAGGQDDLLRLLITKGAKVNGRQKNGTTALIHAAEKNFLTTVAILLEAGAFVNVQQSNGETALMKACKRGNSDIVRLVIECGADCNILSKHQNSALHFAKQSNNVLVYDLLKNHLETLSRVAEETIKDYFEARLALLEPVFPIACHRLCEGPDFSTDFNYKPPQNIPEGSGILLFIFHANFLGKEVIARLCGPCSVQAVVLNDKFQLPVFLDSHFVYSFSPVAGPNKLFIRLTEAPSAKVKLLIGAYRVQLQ
How it was run: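 Chemiluminescent proximity assay: histidine-tag capture via nickel acceptor beads, biotin peptide via streptavidin donor beads. Protein and peptide each at 50 nM, pH 7.4, with 30 min incubations at room temperature for complex formation, compound exposure and bead binding.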

[17] = target: Chromobox protein homolog 1 (Homo sapiens) (UniProt P83916); test: qHTS Validation Assay for Inhibitors of HP1-beta Chromodomain Interactions with Methylated Histone Tails (AID 488953); also: potency is read from the fitted curve at half-maximal effect; nearly all actives have a fitted effect of over 50% in size
Sequence of Chromobox protein homolog 1 (Homo sapiens) (P83916 whole entry, looked up): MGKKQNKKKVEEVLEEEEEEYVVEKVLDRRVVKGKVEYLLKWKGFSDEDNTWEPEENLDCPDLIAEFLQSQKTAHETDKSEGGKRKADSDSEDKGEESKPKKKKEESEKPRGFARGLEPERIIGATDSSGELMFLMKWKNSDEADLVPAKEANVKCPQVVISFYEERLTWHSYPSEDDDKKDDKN
How it was run: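 HP1-beta (50 nM) was preincubated 30 min at room temperature with biotinylated H3(1-18)K9me3 peptide (50 nM) in PBS pH 7.4, 0.01% Tween-20, then with compounds 30 min. AlphaScreen signal was read after streptavidin donor/nickel chelate acceptor beads (10 ug/mL final).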

[18] = target: Methanococcus maripaludis chaperonin (MmCpn) (UniProt Q6LX38); test: High-Throughput Screening for Modulators of Cytosolic Chaperonin Activity: MmCpn Primary Screen (AID 488978)
Sequence of Methanococcus maripaludis chaperonin (MmCpn) (Q6LX38 1-543): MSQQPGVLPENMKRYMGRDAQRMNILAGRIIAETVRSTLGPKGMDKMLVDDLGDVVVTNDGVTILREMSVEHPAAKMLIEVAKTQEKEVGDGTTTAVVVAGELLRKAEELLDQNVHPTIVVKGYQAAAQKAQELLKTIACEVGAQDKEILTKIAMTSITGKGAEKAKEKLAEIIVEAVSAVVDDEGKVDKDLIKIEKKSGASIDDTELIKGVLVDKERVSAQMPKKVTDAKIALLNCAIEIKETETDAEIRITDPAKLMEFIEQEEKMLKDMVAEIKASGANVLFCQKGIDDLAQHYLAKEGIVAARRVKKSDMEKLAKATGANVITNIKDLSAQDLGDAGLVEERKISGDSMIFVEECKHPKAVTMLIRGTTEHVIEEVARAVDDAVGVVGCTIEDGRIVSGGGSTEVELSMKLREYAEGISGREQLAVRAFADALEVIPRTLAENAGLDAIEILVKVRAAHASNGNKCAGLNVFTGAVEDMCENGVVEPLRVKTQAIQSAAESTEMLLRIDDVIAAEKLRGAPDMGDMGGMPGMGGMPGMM
How it was run: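 HTRF readout (320 nm excitation, 590/665 nm emission) of ADP generated by 50 nM MmCpn hydrolysing 30 uM ATP during 10 min at 37C; compound preincubated 5 min RT.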

[19] = target: Transient receptor potential cation channel subfamily V member 1 (Homo sapiens) (UniProt Q8NER1); test: HTS Assay for Compounds that Act as Enhancers of the Vanilloid Receptor 1 (AID 488979)
How it was run: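 TRPV1-expressing cells loaded with Fluo-8 calcium dye; compounds added and calcium influx read kinetically for 3 min (agonist phase), then capsaicin at EC20 added and read 2 min more for enhancement. Fluorescence ex 480/em 520 nm.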

Measured: Potency

O=Nc1c(-c2c(O)[nH]c3ccccc23)[nH]c2ccccc12
active: [1] 355 nM | [2] 1580 nM | [3] 398 nM | [4] 501 nM | [12] 1170 nM | [16] 6.31 µM and 7.52 µM | [17] 3980 nM
inactive: all other assays above
